PubChem BioAssay (NCATS)
Records with an inconclusive call do not appear. Entries that show only a call come without a potency. Active and inactive are the calls of the source. Calls follow the shape of the dose curve; as a rule, active = well fitted curve in the direction sought with a large enough effect; inconclusive = small, poorly fitted or top-dose-only effect, or another doubt; inactive = no such curve, though single readings can be large; an effect the other way counts as inactive or inconclusive.

Tests used:
[1] = Quantitative High-Throughput drug screen in 47 multiple myeloma cell lines against the NCATS MIPE library collection: EJM_DSMZ cell viability assay (AID 1918926; also: nearly all actives have a fitted effect of over 30% in size; also: potency is read from the fitted curve at half-maximal effect)
Procedure, shortened: (§1)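 Luminescent ATP measurement with CellTiter-Glo gives viability, scaled between DMSO-only wells (100%) and media-only wells (0%). Cells, 500 per well, faced library compounds for 48 hours at 37C.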

[2] = Quantitative High-Throughput drug screen in 47 multiple myeloma cell lines against the NCATS MIPE library collection: AMO1_DSMZ cell viability assay (AID 1918927; also: nearly all actives have a fitted effect of over 30% in size; also: potency is read from the fitted curve at half-maximal effect)
Procedure, shortened: as §1

[3] = Quantitative High-Throughput drug screen in 47 multiple myeloma cell lines against the NCATS MIPE library collection: ARP1_JJKsccF8 cell viability assay (AID 1918928; also: nearly all actives have a fitted effect of over 40% in size; also: potency is read from the fitted curve at half-maximal effect)
Procedure, shortened: (§2)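 CellTiter-Glo luminescence after 48 h exposure gives viability, scaled between DMSO-only (100%) and media-only (0%) controls. Library compounds are pinned onto 500 myeloma cells per well, incubated at 37C with 5% CO2.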

[4] = Quantitative High-Throughput drug screen in 47 multiple myeloma cell lines against the NCATS MIPE library collection: ARD_JJKsccE7 cell viability assay (AID 1918929; also: potency is read from the fitted curve at half-maximal effect)
Procedure, shortened: as §1

[5] = Quantitative High-Throughput drug screen in 47 multiple myeloma cell lines against the NCATS MIPE library collection: Karpas620_DSMZ cell viability assay (AID 1918959); also: nearly all actives have a fitted effect of over 30% in size; also: potency is read from the fitted curve at half-maximal effect
Procedure, shortened: (§3)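 qHTS of the MIPE 4.0 collection: 500 myeloma cells/well, 48 h drug exposure at 37C in 5% CO2, then CellTiter-Glo for 5 min at room temperature before luminescence reading.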

[6] = Quantitative High-Throughput drug screen in 47 multiple myeloma cell lines against the NCATS MIPE library collection: KMM1_JCRB cell viability assay (AID 1918960); also: nearly all actives have a fitted effect of over 30% in size; also: potency is read from the fitted curve at half-maximal effect
Procedure, shortened: as §2

[7] = Quantitative High-Throughput drug screen in 47 multiple myeloma cell lines against the NCATS MIPE library collection: KHM11_PLB cell viability assay (AID 1918962); also: nearly all actives have a fitted effect of over 35% in size; also: potency is read from the fitted curve at half-maximal effect
Procedure, shortened: as §3

[8] = Quantitative High-Throughput drug screen in 47 multiple myeloma cell lines against the NCATS MIPE library collection: JIM3_ECACC cell viability assay (AID 1918963; also: nearly all actives have a fitted effect of over 35% in size; also: potency is read from the fitted curve at half-maximal effect)
Procedure, shortened: as §3

[9] = Quantitative High-Throughput drug screen in 47 multiple myeloma cell lines against the NCATS MIPE library collection: INA6_PLB cell viability assay (AID 1918965; also: nearly all actives have a fitted effect of over 55% in size; also: potency is read from the fitted curve at half-maximal effect)
Procedure, shortened: as §1

[10] = Quantitative High-Throughput drug screen in 47 multiple myeloma cell lines against the NCATS MIPE library collection: H1112_PLB cell viability assay (AID 1918967; also: nearly all actives have a fitted effect of over 30% in size; also: potency is read from the fitted curve at half-maximal effect)
Procedure, shortened: as §1

[11] = Quantitative High-Throughput drug screen in 47 multiple myeloma cell lines against the NCATS MIPE library collection: Karpas25_ECACC cell viability assay (AID 1918968; also: nearly all actives have a fitted effect of over 35% in size; also: potency is read from the fitted curve at half-maximal effect)
Procedure, shortened: as §1

[12] = Quantitative High-Throughput drug screen in 47 multiple myeloma cell lines against the NCATS MIPE library collection: KMS27_JCRB cell viability assay (AID 1918970); also: nearly all actives have a fitted effect of over 30% in size; also: potency is read from the fitted curve at half-maximal effect
Procedure, shortened: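 KMS27_JCRB myeloma cells, 500 per well, exposed 48 h at 37 C, 5% CO2 to MIPE 4.0 compounds. Viability from ATP by CellTiter-Glo luminescence, normalized to DMSO (100%) and medium-only (0%) wells.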

[13] = Quantitative High-Throughput drug screen in 47 multiple myeloma cell lines against the NCATS MIPE library collection: KMS12PE_JCRB cell viability assay (AID 1918972); also: nearly all actives have a fitted effect of over 30% in size; also: potency is read from the fitted curve at half-maximal effect
Procedure, shortened: as §1

[14] = Quantitative High-Throughput drug screen in 47 multiple myeloma cell lines against the NCATS MIPE library collection: KMS20_JCRB cell viability assay (AID 1918973); also: nearly all actives have a fitted effect of over 45% in size; also: potency is read from the fitted curve at half-maximal effect
Procedure, shortened: as §1

[15] = Quantitative High-Throughput drug screen in 47 multiple myeloma cell lines against the NCATS MIPE library collection: JIM1_ECACC cell viability assay (AID 1918964; also: potency is read from the fitted curve at half-maximal effect)
Procedure, shortened: as §1

[16] = Quantitative High-Throughput drug screen in 47 multiple myeloma cell lines against the NCATS MIPE library collection: JJN3_DSMZ cell viability assay (AID 1918966; also: nearly all actives have a fitted effect of over 50% in size; also: potency is read from the fitted curve at half-maximal effect)
Procedure, shortened: as §1

[17] = Quantitative High-Throughput drug screen in 47 multiple myeloma cell lines against the NCATS MIPE library collection: KMS26_JCRB cell viability assay (AID 1918975); also: nearly all actives have a fitted effect of over 45% in size; also: potency is read from the fitted curve at half-maximal effect
Procedure, shortened: (§4)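 Approved and investigational drugs from MIPE 4.0 were added by pin tool to 500 cells per well. After 48 hours at 37C, ATP-based CellTiter-Glo luminescence indicated remaining viability.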

[18] = Quantitative High-Throughput drug screen in 47 multiple myeloma cell lines against the NCATS MIPE library collection: KMS12BM_JCRB cell viability assay (AID 1918971); also: nearly all actives have a fitted effect of over 35% in size; also: potency is read from the fitted curve at half-maximal effect
Procedure, shortened: as §4

[19] = Quantitative High-Throughput drug screen in 47 multiple myeloma cell lines against the NCATS MIPE library collection: Karpas417_ECACC cell viability assay (AID 1918961); details: Karpas417 myeloma viability, CellTiter-Glo ATP luminescence, 48 h; viability (% of DMSO): at 45.8 µM (top of the series)
Procedure, shortened: as §1

[20] = Quantitative High-Throughput drug screen in 47 multiple myeloma cell lines against the NCATS MIPE library collection: KMS21BM_JCRB cell viability assay (AID 1918974); details: ATP luminescence, 48 h; viability: at 45.8 µM (top of the series); also: potency is read from the fitted curve at half-maximal effect
Procedure, shortened: as §1

Structure (SMILES)	Potency [1]	Potency [2]	Potency [3]	Potency [4]	Potency [5]	Potency [6]	Potency [7]	Potency [8]	Potency [9]	Potency [10]	Potency [11]	Potency [12]	Potency [13]	Potency [14]	Potency [15]	Potency [16]	Potency [17]	Potency [18]	Potency [19]	Potency [20]
CNC(=O)c1cc(Oc2ccc(NC(=O)Nc3ccc(Cl)c(C(F)(F)F)c3)cc2)ccn1	18.7 µM (active)	5.26 µM (active)	23.5 µM (active)	2.64 µM (active)	3.32 µM (active)	2.96 µM (active)	11.8 µM (active)	10.5 µM (active)	13.2 µM (active)	9.35 µM (active)	6.62 µM (active)	3.32 µM (active)	3.72 µM (active)	16.6 µM (active)						
CCCCc1oc2ccc(NS(C)(=O)=O)cc2c1C(=O)c1ccc(OCCCN(CCCC)CCCC)cc1	16.6 µM (active)	9.35 µM (active)	16.6 µM (active)	16.6 µM (active)	20.9 µM (active)	20.9 µM (active)		18.7 µM (active)	9.35 µM (active)	18.7 µM (active)	16.6 µM (active)	14.8 µM (active)	9.35 µM (active)	9.35 µM (active)	10.5 µM (active)	14.8 µM (active)	14.8 µM (active)			
NC1(c2ccc(-c3nc4ccn5c(=O)[nH]nc5c4cc3-c3ccccc3)cc2)CCC1	11.8 µM (active)	3.72 µM (active)	14.8 µM (active)	0.296 µM (active)	inactive	1.87 µM (active)	5.9 µM (active)	0.662 µM (active)	11.8 µM (active)	0.0833 µM (active)	5.26 µM (active)		0.296 µM (active)	5.26 µM (active)	1.48 µM (active)		14.8 µM (active)	23.5 µM (active)		
Cn1nnc2c(C(N)=O)ncn2c1=O	inactive	inactive	inactive	inactive	inactive	inactive	inactive	inactive		inactive	inactive	inactive	inactive	inactive	inactive	inactive	inactive			
CCOC(=O)c1ccc(OC(=O)CCCCCN=C(N)N)cc1	inactive	inactive	inactive	inactive	inactive	inactive			inactive	inactive	inactive		inactive		inactive			inactive	inactive	
CC(C)(C)C(=O)OCOP(=O)(COCCn1cnc2c(N)ncnc21)OCOC(=O)C(C)(C)C	0.935 µM (active)	0.105 µM (active)	0.833 µM (active)	5.9 µM (active)	16.6 µM (active)	11.8 µM (active)	0.935 µM (active)	2.64 µM (active)	0.743 µM (active)	3.72 µM (active)	1.66 µM (active)	0.469 µM (active)			2.64 µM (active)		6.62 µM (active)	0.935 µM (active)		
Cc1onc(-c2ccccc2Cl)c1C(=O)N[C@@H]1C(=O)N2[C@@H]1SC(C)(C)[C@@H]2C(=O)O	inactive	inactive	inactive	inactive	inactive	inactive	inactive	inactive		inactive	inactive	inactive	inactive					inactive	inactive	
Cc1cc(NS(=O)(=O)c2ccc(N)cc2)no1	inactive	inactive	inactive	inactive	inactive	inactive	inactive	inactive	inactive	inactive	inactive	inactive	inactive		inactive		inactive	inactive		inactive
COC(c1ccccc1)(c1ccccc1)[C@H](Oc1nc(C)cc(C)n1)C(=O)O	inactive	inactive	inactive	inactive	inactive	inactive	inactive	inactive		inactive	inactive	inactive	inactive		inactive		inactive		inactive	
Nc1[nH]c(=O)ncc1F	inactive	4.69 µM (active)	inactive	inactive	inactive	inactive		inactive		inactive	inactive	inactive	inactive	inactive	inactive			inactive		
O=C(O)C1CCCN(CCC=C(c2ccccc2)c2ccccc2)C1 (stereo not drawn)	inactive	inactive	inactive	inactive	inactive	inactive			inactive	inactive		inactive	inactive				inactive			
Cc1cccc(Nc2ccncc2S(=O)(=O)NC(=O)NC(C)C)c1	inactive	inactive	inactive		inactive	inactive	inactive	inactive		inactive	inactive	inactive	inactive		inactive	20.9 µM (active)				
COC(=O)Nc1nc2ccc(Sc3ccccc3)cc2[nH]1	16.6 µM (active)	0.833 µM (active)	1.18 µM (active)	1.32 µM (active)		1.18 µM (active)		0.833 µM (active)	0.743 µM (active)				0.833 µM (active)		0.833 µM (active)	10.5 µM (active)	18.7 µM (active)			0.59 µM (active)
CC[C@H](NC(C)C)[C@H](O)c1ccc(O)c2[nH]c(=O)ccc12	inactive	inactive	inactive	inactive	inactive			inactive		inactive		inactive	inactive	inactive	inactive		inactive			
